PKA kinase inh = inhibitors of human PKA kinase activity, primary screen, biochemical, ATP-depletion luminescence, Kemptide substrate. cAMP-dependent protein kinase catalytic subunit alpha (Homo sapiens), P17612. PKA Kemptide phosphorylation, Kinase-Glo ATP luminescence. inhibition, % at 6 µM. actives 0.1% (n = 65,000);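 active = inhibition above the screen-wide mean inhibition plus 3 SD, cut at about 21% in these data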
PLK1 kinase inh = human PLK1 kinase inhibitors, primary screen, biochemical, TR-FRET; actives 0.53% (n = 97,000); AID 619, 2007; inhibition, % at 10 µM; recombinant PLK1 kinase, TR-FRET peptide phosphorylation; Serine/threonine-protein kinase PLK1 (Homo sapiens), P53350;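 active = inhibition of 50% or more in the single-concentration screen; inactive = inhibition below 50%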;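 note: 0% = DMSO max control and 100% = H-89 dihydrochloride min control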
FAK blocker = FAK kinase inhibitors, primary screen, biochemical. biochemical FAK kinase activity assay. inhibition, %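 (tested at 7 µM)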. actives 0.84% (n = 97,000); in the data active = inhibition above about 19%;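 note: 0% = DMSO and 100% = reference compound high control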
ROCK2 inh = inhibitors of human ROCK2 kinase, primary screen, biochemical, high-throughput, luminescence; Rho-associated protein kinase 2 (Homo sapiens), O75116; purified ROCK2, Kinase-Glo ATP depletion luminescence; inhibition, % at 6 µM; actives 0.35% (n = 60,000);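 active = inhibition above the screen-wide mean inhibition plus 3 SD, cut at about 18% in these data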;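 note: plate controls were DMSO wells for no effect and Y-27632 control wells after no-enzyme background subtraction for full effect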
PLK1 PBD inh = Plk1 polo box domain binding inhibitors, primary screen, biochemical, fluorescence polarization; Plk1 PBD phosphopeptide binding; inhibition, %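 (tested at about 20 µM)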; AID 693, 2007; Serine/threonine-protein kinase PLK1 (Homo sapiens), P53350; actives 0.13% (n = 97,000); in the data active = inhibition above about 34%, passing the limit was not always enough
JNK3 blocker = JNK3 kinase activity inhibitors, primary screen, biochemical, human, purified enzyme | Mitogen-activated protein kinase 10 (Homo sapiens), P53779 | HTS | inhibition, % at 8 µM | actives 0.61% (n = 60,000) | AID 746, 2007; in the data active = inhibition above about 17%;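 note: 0% = DMSO and 100% = reference inhibitor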
PBD redox DR = redox cycling hydrogen peroxide generation, dose response, artefact control for Plk1 PBD inhibitor project, biochemical; 120 tested, under 10 active; redox cycling H2O2 generation, DTT, counter-screen; EC50, µM; shares compounds with PLK1 PBD inh; AID 876, 2007; call rule not given here
The depositor's hits bear a star; nt = no result shown. Compounds with a hit are over-represented: about 1.5% of the library has one in this group of screens.

SMILES	PKA kinase inh	PLK1 kinase inh	FAK blocker	ROCK2 inh	PLK1 PBD inh	JNK3 blocker	PBD redox DR
Cc1nnc(NCc2ccco2)c2ccccc12	-2	-6	1	-2	11	0	nt
COC1CCCCC1NS(=O)(=O)c1ccccc1 (stereo not given)	12	-12	-1	4	5	6	nt
Cc1ccc(Cl)cc1N1CCN(S(=O)(=O)c2ccc3c(c2)oc(=O)n3C)CC1	-7	-9	-1	-3	39*	-4	>50
Cc1nn(C(C)C(=O)N2CCCCC2)c(=O)c2c1sc1ccccc12 (stereo not given)	-1	-9	0	-3	43*	-6	>50
COc1cccc(-c2nnc(SCC(N)=O)n2-c2ccc(Cl)cc2)c1	-6	-1	-1	1	-5	-4	nt
O=C(Nc1ccccn1)C1CCN(S(=O)(=O)c2cccc3nonc23)CC1	6	-1	0	nt	36*	nt	>50
CS(=O)(=O)N1CCN(C/C=C/c2ccccc2)CC1	nt	8	-2	nt	47*	nt	>50
COc1ccc(C2C(C#N)=C(N)N3C(=C2C#N)Sc2ccccc23)cc1 (stereo not given)	-2	nt	nt	4	nt	1	nt
CCCSc1nc(N)nc(-c2cccs2)c1C#N	nt	-11	9	nt	-24	nt	nt
O=C(OCc1ccc(Cl)cc1)c1ccccc1C(=O)c1ccccc1	nt	-15	5	nt	17	nt	nt
COc1ccccc1C1SCCN1S(=O)(=O)c1cccc(C(F)(F)F)c1 (stereo not given)	-2	-6	-1	-6	51*	-4	>50
Cc1nc2cccc(C)n2c(=O)c1Cl	nt	3	-1	nt	42*	nt	>50
CCOCCCNC(=O)CCCOc1ccccc1	1	-8	-1	0	43*	-3	>50
CC1Cn2c(nnc2-c2cc3ccccc3cc2O)S1 (stereo not given)	2	-5	2	2	57*	-1	>50
COc1ccc(S(=O)(=O)N(C)CC(=O)Nc2ccccc2C(F)(F)F)cc1	6	-15	0	5	35*	-1	>50
CCCNC(=O)C1CNc2ccccc2O1 (stereo not given)	nt	-10	1	nt	-12	nt	nt
COc1ccc(-c2nnc(SC(C)C(=O)Nc3cccc(Cl)c3)o2)cc1 (stereo not given)	1	-1	4	2	-8	-1	nt
CCCCOCCCNC(=O)CCCOc1ccccc1	nt	-12	0	nt	-22	nt	nt
COc1cccc(NC(=O)Cc2c(C(=O)O)[nH]c3ccccc23)c1	nt	-5	-5	nt	-21	nt	nt
CCC(=O)N1CCN(c2ccc(NC(=O)c3ccc4c(c3)OCO4)cc2)CC1	6	-10	1	4	44*	-7	>50
COc1ccc(S(=O)(=O)N(C)CC(=O)Nc2ccccc2C(F)(F)F)cc1Cl	nt	-8	-1	nt	-17	nt	nt
Cc1nn2c(-c3cccc(NC(=O)CSc4nc5ccccc5o4)c3)nnc2c2ccccc12	6	-12	2	5	5	6	nt
CCOC(=O)C1CCN(CC(O)COc2ccc(C(C)(C)C)cc2)CC1 (stereo not given)	-6	-2	-3	-8	-10	-9	nt
COc1ccc(N(C)C2=NS(=O)(=O)c3ccccc32)cc1	nt	6	-4	nt	54*	nt	>50
CCN1C(=O)/C(=C/c2nc3ccccc3c(=O)n2-c2ccccc2)c2ccccc21	nt	-18	-1	nt	57*	nt	>50
CC(C(=O)Nc1ccccc1-c1ccccc1)N1CCN(C(=O)c2ccco2)CC1 (stereo not given)	1	nt	nt	2	nt	1	nt
COC(=O)CCc1c(C)[nH]c(=S)[nH]c1=O	0	-7	8	-8	45*	0	>50
CCCCOP(=O)(OCCCC)C1(NS(=O)(=O)c2ccccc2)C=CC(=O)c2ccccc21 (stereo not given)	nt	-5	5	nt	-9	nt	nt

High-throughput results: PubChem BioAssay, several laboratories
